Assay results: the supplement of paper PMC12067093, “Discovery and optimisation of a covalent ligand for TRIM25 and its application to targeted protein ubiquitination” (Chemical Science, 2025)
The full data set covers some 21,000 targets. This sample favours those with the largest changes.

Compound: Cc1cc(ccc1-c1ccccc1)C(=O)N1CCCN(CC1)C(=O)CCl [compound 10]
Assay: probe-labelled cysteine peptide fold change vs DMSO (competition) (log2 fold change); higher = less target engagement (more negative = stronger competition)
Conditions: THP-1, incubation time: 4 h
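Further: competitive profiling in live THP-1 cells: cysteine peptides tagged with an iodoacetamide desthiobiotin (IA-DTB) probe, intensity after compound treatment relative to DMSO-treated cells.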

Sequence of UniProt Q8NBI6 (Q8NBI6 whole entry, looked up): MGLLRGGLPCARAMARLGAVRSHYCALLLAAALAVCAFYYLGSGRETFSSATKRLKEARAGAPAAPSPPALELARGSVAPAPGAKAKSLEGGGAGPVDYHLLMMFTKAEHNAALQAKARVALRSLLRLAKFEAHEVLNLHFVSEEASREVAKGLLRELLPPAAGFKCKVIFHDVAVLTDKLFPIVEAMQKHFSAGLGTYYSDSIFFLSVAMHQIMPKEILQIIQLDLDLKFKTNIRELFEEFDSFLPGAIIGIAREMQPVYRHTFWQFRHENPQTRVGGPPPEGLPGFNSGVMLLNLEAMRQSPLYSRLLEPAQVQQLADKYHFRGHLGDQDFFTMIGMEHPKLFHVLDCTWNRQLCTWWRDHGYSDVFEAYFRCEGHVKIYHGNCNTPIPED
Sequence of UniProt O75717 (O75717 whole entry, looked up): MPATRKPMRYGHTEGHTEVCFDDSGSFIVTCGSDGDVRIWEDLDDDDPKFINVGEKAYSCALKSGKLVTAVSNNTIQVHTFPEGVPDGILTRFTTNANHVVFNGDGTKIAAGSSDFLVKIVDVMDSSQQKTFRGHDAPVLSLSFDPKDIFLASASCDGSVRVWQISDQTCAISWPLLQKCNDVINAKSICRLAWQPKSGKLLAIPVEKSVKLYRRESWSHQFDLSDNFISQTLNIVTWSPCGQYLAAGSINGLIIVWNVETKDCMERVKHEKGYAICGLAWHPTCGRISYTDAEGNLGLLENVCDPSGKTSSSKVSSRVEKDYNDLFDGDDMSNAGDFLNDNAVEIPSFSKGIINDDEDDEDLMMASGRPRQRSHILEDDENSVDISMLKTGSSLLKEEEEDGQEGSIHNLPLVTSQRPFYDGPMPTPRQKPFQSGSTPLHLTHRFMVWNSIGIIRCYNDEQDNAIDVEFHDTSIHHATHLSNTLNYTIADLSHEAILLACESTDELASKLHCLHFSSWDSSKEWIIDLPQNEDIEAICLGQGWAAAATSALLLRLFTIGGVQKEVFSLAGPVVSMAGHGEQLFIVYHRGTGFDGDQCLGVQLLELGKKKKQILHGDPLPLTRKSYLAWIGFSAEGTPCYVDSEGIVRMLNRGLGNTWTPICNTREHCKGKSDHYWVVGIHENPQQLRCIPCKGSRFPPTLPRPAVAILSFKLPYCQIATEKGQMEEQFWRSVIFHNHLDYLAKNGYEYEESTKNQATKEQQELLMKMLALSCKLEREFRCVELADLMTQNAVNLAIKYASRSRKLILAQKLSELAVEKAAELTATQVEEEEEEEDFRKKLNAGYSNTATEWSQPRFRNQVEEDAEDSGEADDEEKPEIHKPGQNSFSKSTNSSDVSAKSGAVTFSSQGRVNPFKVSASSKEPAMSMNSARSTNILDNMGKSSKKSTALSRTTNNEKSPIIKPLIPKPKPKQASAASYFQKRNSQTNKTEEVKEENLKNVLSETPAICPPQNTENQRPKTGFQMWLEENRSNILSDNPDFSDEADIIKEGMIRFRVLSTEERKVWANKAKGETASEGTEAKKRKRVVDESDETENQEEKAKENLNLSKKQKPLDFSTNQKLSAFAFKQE
Sequence of UniProt Q8TF39 (Q8TF39 whole entry): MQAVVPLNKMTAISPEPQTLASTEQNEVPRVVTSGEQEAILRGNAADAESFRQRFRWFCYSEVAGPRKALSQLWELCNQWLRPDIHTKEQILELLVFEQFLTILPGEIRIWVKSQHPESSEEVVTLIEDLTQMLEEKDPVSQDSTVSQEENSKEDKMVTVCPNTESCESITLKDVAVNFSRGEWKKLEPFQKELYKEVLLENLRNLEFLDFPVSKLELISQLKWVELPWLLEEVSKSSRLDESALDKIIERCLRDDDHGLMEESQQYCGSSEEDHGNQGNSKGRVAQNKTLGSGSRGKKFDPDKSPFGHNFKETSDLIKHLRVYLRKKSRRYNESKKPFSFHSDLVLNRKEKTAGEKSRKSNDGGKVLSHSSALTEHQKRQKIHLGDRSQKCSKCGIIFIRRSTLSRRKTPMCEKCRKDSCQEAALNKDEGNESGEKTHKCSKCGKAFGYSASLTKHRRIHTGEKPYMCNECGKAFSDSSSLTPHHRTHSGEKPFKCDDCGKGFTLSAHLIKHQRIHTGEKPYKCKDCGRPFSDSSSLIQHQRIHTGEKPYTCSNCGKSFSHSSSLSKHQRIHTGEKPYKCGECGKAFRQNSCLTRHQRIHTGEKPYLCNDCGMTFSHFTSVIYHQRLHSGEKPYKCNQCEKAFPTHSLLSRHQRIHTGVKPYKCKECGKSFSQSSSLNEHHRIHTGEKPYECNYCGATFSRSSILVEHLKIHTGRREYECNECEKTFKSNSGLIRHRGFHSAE
Sequence of UniProt Q15942 (Q15942 whole entry, looked up): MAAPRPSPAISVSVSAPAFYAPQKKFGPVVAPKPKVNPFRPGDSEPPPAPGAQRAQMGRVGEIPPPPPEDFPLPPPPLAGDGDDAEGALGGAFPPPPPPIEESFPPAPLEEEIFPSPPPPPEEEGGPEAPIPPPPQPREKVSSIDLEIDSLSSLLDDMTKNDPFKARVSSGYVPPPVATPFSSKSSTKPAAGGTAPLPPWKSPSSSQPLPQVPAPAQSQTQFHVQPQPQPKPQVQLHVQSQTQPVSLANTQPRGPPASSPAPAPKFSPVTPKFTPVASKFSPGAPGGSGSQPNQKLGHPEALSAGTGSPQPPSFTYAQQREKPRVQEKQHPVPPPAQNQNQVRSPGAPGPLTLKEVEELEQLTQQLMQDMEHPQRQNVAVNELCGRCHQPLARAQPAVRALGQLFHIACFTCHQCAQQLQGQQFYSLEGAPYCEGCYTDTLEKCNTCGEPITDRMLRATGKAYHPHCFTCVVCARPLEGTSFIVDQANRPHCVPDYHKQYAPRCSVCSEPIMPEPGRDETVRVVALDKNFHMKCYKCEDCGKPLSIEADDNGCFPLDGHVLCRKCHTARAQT
Sequence of UniProt Q9Y2Z4 (Q9Y2Z4 whole entry, looked up): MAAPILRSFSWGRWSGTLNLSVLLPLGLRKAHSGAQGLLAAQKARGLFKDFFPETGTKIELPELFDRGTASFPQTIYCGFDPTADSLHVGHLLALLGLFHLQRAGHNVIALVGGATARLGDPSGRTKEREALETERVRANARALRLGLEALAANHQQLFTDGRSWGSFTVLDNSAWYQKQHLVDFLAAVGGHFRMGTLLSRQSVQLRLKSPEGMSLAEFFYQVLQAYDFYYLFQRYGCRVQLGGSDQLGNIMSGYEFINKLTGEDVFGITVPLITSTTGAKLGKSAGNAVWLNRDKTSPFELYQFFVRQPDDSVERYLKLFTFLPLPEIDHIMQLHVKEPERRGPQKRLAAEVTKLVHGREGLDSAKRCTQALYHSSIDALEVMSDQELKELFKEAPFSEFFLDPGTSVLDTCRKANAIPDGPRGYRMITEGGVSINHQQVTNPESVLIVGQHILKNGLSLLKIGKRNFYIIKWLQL
Sequence of UniProt Q7Z7L7 (Q7Z7L7 whole entry): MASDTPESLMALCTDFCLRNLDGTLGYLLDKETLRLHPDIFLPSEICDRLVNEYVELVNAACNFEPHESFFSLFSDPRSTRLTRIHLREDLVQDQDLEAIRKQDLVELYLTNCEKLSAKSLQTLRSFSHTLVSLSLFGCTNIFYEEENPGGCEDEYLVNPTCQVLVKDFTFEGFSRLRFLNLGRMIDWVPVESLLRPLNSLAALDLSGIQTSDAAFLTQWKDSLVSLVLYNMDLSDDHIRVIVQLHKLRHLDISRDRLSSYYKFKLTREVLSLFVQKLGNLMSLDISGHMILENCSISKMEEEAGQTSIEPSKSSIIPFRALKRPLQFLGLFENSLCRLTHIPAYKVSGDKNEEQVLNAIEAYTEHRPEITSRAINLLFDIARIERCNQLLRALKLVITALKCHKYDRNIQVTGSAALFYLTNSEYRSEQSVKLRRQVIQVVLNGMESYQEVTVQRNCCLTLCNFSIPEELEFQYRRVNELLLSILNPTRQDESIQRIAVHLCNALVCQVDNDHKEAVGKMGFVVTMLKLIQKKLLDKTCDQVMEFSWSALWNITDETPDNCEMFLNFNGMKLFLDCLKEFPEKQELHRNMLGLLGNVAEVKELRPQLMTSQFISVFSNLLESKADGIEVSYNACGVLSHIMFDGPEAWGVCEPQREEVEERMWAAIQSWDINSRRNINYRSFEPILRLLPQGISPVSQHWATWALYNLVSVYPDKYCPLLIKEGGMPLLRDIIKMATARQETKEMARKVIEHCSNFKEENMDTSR
Sequence of UniProt Q9H869 (Q9H869 whole entry, looked up): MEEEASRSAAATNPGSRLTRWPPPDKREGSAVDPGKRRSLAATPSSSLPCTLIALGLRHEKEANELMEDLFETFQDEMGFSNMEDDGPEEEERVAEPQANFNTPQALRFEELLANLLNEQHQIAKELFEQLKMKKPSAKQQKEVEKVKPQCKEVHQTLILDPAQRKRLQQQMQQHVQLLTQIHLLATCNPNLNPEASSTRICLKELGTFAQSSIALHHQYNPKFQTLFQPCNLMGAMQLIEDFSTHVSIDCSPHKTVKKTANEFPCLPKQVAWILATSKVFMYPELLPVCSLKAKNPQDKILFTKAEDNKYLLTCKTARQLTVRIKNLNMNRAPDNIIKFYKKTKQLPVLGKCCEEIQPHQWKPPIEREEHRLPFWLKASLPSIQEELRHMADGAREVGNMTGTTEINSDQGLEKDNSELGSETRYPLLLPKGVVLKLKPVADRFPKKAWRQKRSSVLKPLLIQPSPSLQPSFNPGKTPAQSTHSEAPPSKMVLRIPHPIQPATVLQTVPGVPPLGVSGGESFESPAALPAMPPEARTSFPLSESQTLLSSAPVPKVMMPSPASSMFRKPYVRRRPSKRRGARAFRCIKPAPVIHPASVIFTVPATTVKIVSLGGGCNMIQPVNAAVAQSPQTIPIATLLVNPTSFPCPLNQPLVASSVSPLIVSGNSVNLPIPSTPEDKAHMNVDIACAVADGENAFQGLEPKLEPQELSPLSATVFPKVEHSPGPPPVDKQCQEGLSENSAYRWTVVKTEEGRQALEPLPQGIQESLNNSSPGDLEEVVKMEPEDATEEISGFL

Target	probe-labelled cysteine peptide fold change (10 µM)	probe-labelled cysteine peptide fold change (50 µM)
ZYX_Q15942_467_AYHPHCFTCVVCAR (UniProt Q15942)	0.229	0.194
ZNF512B_Q96KM6_6_TDPFCVGGR (UniProt Q96KM6)	-0.0569	0.0733
ZC3H11A_O75152_588_SVLTPLRGDVASCNTQVAEK (UniProt O75152)	-0.0147	0.00571
WDR43_Q15061_291_LAVVCR (UniProt Q15061)	0.0146	0.0317
WDR82_Q6UXN9_195_TCEWTGLK (UniProt Q6UXN9)	-0.0459	0.418
ZMYM2_Q9UBW7_608_LYNFCNSSCVAK (UniProt Q9UBW7)	-0.186	-1.35
ZNF562_Q6V9R5_17_EPICPFEEK<|>ZNF561_Q8N587_17_EPICPFEEK (UniProt Q8N587+Q6V9R5)	-0.186	-1.08
XIAP_P98170_213_NWEPCDR (UniProt P98170)	-0.0911	-0.654
WDFY4_Q6ZS81_88_AWEHSVGIICFPSLQR (UniProt Q6ZS81)	-0.23	0.423
WASHC5_Q12768_385_WLMLHTADSACDPNNKR (UniProt Q12768)	-2.11	-2.63
ZNF76_P36508_342_HHVVHTHCK (UniProt P36508)	-0.115	-0.0476
XRN2_Q9H0D6_715_HHPLHDFILELYQTGSTEPVEVPPELCHGIQGK (UniProt Q9H0D6)	-0.0366	0.0175
ZC3HAV1_Q7Z2W4_7_ADPEVCCFITK (UniProt Q7Z2W4)	0.158	0.175
ZNF430_Q9H8G1_138_CGHEDLQLR (UniProt Q9H8G1)	-0.195	-0.412
ZNF638_Q14966_688_EQSLHYGSVLLITELPEDGCTEEDVR (UniProt Q14966)	0.0192	0.11
ZNF516_Q92618_165_KGAEGSACAPGEAK (UniProt Q92618)	0.0165	-0.317
WDFY4_Q6ZS81_2352_EAEGEPDEVGVDCTQLTFFPALHESLHSEDFLELCR (UniProt Q6ZS81)	-0.125	-0.598
WNK1_Q9H4A3_1135_VVECQLETHNRK (UniProt Q9H4A3)	0.208	0.14
ZNF787_Q6DD87_350_IHAVGAPSVCSSCGQSYYR (UniProt Q6DD87)	-0.238	-0.311
ZNF451_Q9Y4E5_150_TGTINCGTK (UniProt Q9Y4E5)	-0.175	-1.18
YY1AP1_Q9H869_689_AHMNVDIACAVADGENAFQGLEPK (UniProt Q9H869)	-0.0161	0.141

Target	probe-labelled cysteine peptide fold change (10 µM)	probe-labelled cysteine peptide fold change (50 µM)
WDR47_O94967_672_GSIYCVAWSPCGQLLATGSNDK (UniProt O94967)	-0.439	-1.25
ZC3H12A_Q5D1E8_374_RPSPSSQSSSLLTESEQCSLDGK (UniProt Q5D1E8)	-0.349	-0.484
YTHDC2_Q9H6S0_788_LLAPVNCPIADFLMK (UniProt Q9H6S0)	-0.0326	-0.072
XXYLT1_Q8NBI6_386_IYHGNCNTPIPED (UniProt Q8NBI6)	-0.00561	-0.0309
YARS2_Q9Y2Z4_413_EAPFSEFFLDPGTSVLDTCRK (UniProt Q9Y2Z4)	-0.161	-0.368
WDR77_Q9BQA1_172_AHAAQVTCVAASPHK (UniProt Q9BQA1)	0.0618	0.254
ZNF691_Q5VV52_260_THTGERPYECTECGR (UniProt Q5VV52)	0.396	1.19
ZNF579_Q8NAF0_77_LSHSGLRPHACPLCPK (UniProt Q8NAF0)	0.112	-0.0195
ZMYND11_Q15326_126_CLSDEFR (UniProt Q15326)	-0.00978	0.0128
WDR5_P61964_205_IWDTASGQCLK (UniProt P61964)	0.16	0.0228
ZER1_Q7Z7L7_337_RPLQFLGLFENSLCR (UniProt Q7Z7L7)	-0.124	-0.0583
XPO4_Q9C0E2_723_ANLVIQCENWWNLAK (UniProt Q9C0E2)	0.102	-0.0501
ZNF330_Q9Y3S2_120+122_CLSTHACACPLTDAECVECER (UniProt Q9Y3S2)	0.16	-0.138
ZNF189_O75820_262_CSDCGK<|>ZSCAN22_P52741_466_CSDCGK<|>ZNF16_Q09FC8_435_CSDCGK<|>ZNF81_Q2M218_640_CSDCGK<|>ZNF134_Q5JVG2_290_CSDCGK<|>ZNF415_Q8N8J6_574_CSDCGK (UniProt Q8N8J6+Q5JVG2+Q2M218+Q09FC8+P52741+O75820)	0.0389	0.142
YEATS2_Q9ULM3_565_QEDSLFASMPPLCPIGSHPK (UniProt Q9ULM3)	-0.301	-0.418
YWHAZ_P63104_94_DICNDVLSLLEK (UniProt P63104)	0.233	0.309
ZFAND2B_Q8WV99_134_HRHPLDHDCSGEGHPTSR (UniProt Q8WV99)	-0.148	0.178
WDHD1_O75717_285_GYAICGLAWHPTCGR (UniProt O75717)	-0.0417	-0.0589
ZDHHC21_Q8IVQ6_112_CGHCVR (UniProt Q8IVQ6)	0.0718	-0.0337
ZNF483_Q8TF39_392_IHLGDRSQKCSK (UniProt Q8TF39)	-0.0771	-0.64
